Source: PubChem (National Center for Advancing Translational Sciences (NCATS))
FEN1 inh: inhibitors of human flap endonuclease 1. Recombinant FEN1 flap cleavage, fluorescence, 15 min. P39748. 0.35% of 390,000 active. Potency, µM (titrated, usually from 114 µM), hits mostly inhibitors; further: nearly all actives have a fitted effect of over 65% in size
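Steps: FEN1 (10 nM) dispensed; compound added by pin tool; 15 min at room temperature; substrate added to 50 nM final; reads at 0 min and 15 min; data normalized and fitted (four-parameter Hill).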
Pol eta inh: blocks human DNA polymerase eta activity; Q9Y253; recombinant Pol eta, fluorescent DNA replication assay; 1.2% of 390,000 active; Potency, µM (doses to about 114 µM), actives largely listed as inhibitors; AID 588591
Target sequence (Q9Y253 whole entry, looked up): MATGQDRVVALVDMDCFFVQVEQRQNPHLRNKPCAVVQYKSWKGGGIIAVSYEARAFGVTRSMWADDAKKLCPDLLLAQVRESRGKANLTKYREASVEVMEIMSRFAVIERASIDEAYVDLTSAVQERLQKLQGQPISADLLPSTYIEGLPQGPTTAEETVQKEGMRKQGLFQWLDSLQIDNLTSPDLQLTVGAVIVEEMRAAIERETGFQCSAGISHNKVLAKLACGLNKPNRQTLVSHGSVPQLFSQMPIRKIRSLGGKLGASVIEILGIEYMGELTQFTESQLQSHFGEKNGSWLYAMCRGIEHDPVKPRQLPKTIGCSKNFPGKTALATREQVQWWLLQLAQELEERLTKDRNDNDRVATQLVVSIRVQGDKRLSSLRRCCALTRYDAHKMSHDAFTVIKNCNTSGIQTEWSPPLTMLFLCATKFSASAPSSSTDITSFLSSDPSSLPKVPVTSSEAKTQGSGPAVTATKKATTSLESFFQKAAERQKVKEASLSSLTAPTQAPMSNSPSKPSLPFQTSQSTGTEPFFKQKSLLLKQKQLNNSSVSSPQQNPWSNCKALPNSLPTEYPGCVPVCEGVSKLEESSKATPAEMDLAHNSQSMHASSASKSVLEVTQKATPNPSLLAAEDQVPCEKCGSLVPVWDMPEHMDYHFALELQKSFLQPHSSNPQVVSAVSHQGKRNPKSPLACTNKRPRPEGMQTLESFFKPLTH
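Fluorescent replication assay: 50 nM final substrate added after a 15 min room-temperature compound preincubation with 10 nM enzyme. Signal taken at 0 min and again at 10 min.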
Pol beta inh: blocks human DNA polymerase beta activity; Pol beta primer extension/strand displacement, fluorescence kinetic; Potency, µM (doses to about 114 µM), actives largely listed as inhibitors; 1.3% of 340,000 active; AID 485314
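Values derive from four-parameter Hill fits of normalized kinetic data: reads at 0 and 10 min following addition of 50 nM substrate to 10 nM Pol beta preincubated 15 min with compound.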
TDP1 block: blocks human tyrosyl-DNA phosphodiesterase 1; Q9NUW8; recombinant TDP1, AlphaScreen DNA substrate cleavage; Potency, µM (doses to about 130 µM), most hits filed as inhibitors; 0.28% of 350,000 active; further: nearly all actives have a fitted effect of over 40% in size
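Recombinant E. coli-expressed Tdp1 (1 nM) preincubated with compound 15 min at RT, then 5'-biotin/3'-phosphotyrosine-FITC DNA substrate (15 nM) added for 5 min. AlphaScreen beads (10 ug/ml) added, 10 min RT; tyrosine-FITC cleavage read as signal loss.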
POLI inh: DNA polymerase iota (human) inhibition; Q9UNA4; Pol iota fluorescent replication assay, 10 min; Potency, µM (top dose mostly 115 µM), most hits filed as inhibitors; 1% of 390,000 active; AID 588590
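Fluorescent replication assay read twice, at 0 min and 10 min after adding 50 nM (final) substrate. Enzyme (10 nM) and compounds were first incubated 15 min at room temperature; enzyme-free buffer wells were negative controls.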
POLK inh: DNA polymerase kappa (human) inhibition. 0.53% of 400,000 active. Q9UBT6. Potency, µM (highest dose often 107 µM), usual class: inhibitors. AID 588579. purified Pol kappa, fluorescent DNA synthesis assay, 10 min
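First, compounds were pin-transferred onto 10 nM Pol kappa. After 15 min at room temperature, substrate was added to 50 nM final. Fluorescence was then measured kinetically at 0 and 10 min.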
Hits are given with their value; i = inactive; ? = inconclusive; nt = no result given; ! = a repeat was not active; [ ] = dose if it differs, or a comment. A selection: hits, their analogues and other compounds. The true share with any hit is near 2.4%. The call rests on the fitted dose curve; in most records, active means well fitted curve in the direction sought with a large enough effect; inconclusive means small, poorly fitted or top-dose-only effect, or another doubt; inactive means no such curve, though single readings can be large; an effect the other way counts as inactive or inconclusive.

SMILES	FEN1 inh	Pol eta inh	Pol beta inh	TDP1 block	POLI inh	POLK inh
CCCc1cc(F)c(S(=O)(=O)N2CCN(S(=O)(=O)c3ccc4c(c3)OCCO4)CC2)cc1F	nt	nt	nt	i	nt	nt
CC(/C=N/NC(=O)CN1CCN(Cc2ccc(Cl)cc2)CC1)=C\c1ccco1	i	i	i	i	i	?
Cc1ccc(C2C(C#N)=C(N)Oc3n[nH]c(-c4cccnc4)c32)o1 (stereo unspecified)	i	i	i	i	28µM	i
CCOc1cccc(NC(=O)CSc2sc3c(O)cc(=O)[nH]c3c2C#N)c1	i	i	i	i	i	i
O=C(Nc1ccccc1Br)C1CCCN(S(=O)(=O)c2cccc3nsnc23)C1 (stereo unspecified)	i	i	i	i	i	i
NNC(=O)C(C(=O)OCc1ccccc1)c1ccccc1 (stereo unspecified)	nt	nt	nt	i	nt	nt
N#C/C(=C/c1cccn1-c1cccc(C(=O)O)c1)c1ccc(F)cc1	i	25µM	32µM	nt	25µM	?
Cc1cc(C)c(O)c(-c2cc(C(=O)Nc3cccnc3)[nH]n2)c1	i	i	56µM	i	?	i
CCCCCCC[n+]1ccc(/C=C/c2c(C)[nH]c3ccccc23)c2ccccc21	45µM	nt	nt	nt	79µM	?
C=C1C(=O)O[C@@H]2C[C@@H](C)[C@@H]3C=CC(=O)[C@@]3(C)[C@@H](OC(C)=O)[C@H]12	i	45µM	i	i	?	i
CCOC(=O)C12CC1/C(=N\O)c1ccccc1O2 (stereo unspecified)	nt	nt	nt	i	nt	i[19.4 µM]
COc1ccc(-c2c[n+](CC(=O)c3ccccc3)c3n2CCCCC3)cc1	i	i	i	i	i	i
CC(/C=N/NC(=O)c1ccc(CN2c3cccc4cccc(c34)S2(=O)=O)cc1)c1ccccc1 (stereo unspecified)	i	?	i	i	i	i
CCCCc1nnc(NC(=O)C2CC(=O)N(c3ccc4c(c3)OCCO4)C2)s1 (stereo unspecified)	i	i	i	i	i	i
COc1ccc(OC)c(S(=O)(=O)NCC(c2ccc(N(C)C)cc2)N2CCOCC2)c1 (stereo unspecified)	i	i	i	i	i	i
C/C=C(/C)C(=O)Nc1cccc(C2=NOC3(C2)C[C@@H](C(N)=O)N(C(=O)[C@H]2CCC(=O)N2)C3)c1 (stereo partly specified)	i	i	?	i	i	i
Cc1cc(C)nc(NS(=O)(=O)c2ccc(NC(=O)c3nn(-c4ccccc4)ccc3=O)cc2)n1	i	i	i	i	i	i
O=C(C[n+]1ccncc1)c1ccc2ccccc2c1	i	nt	nt	nt	i	i
CC(/C=C/c1ccc(C)o1)=C\C(=O)O	i	i	i	i	i	i
CCCCNc1nc2c(S(=O)(=O)c3ccc(C)cc3)nnn2c2ccsc12	i	i	i	i	i	i
CCN(c1cc(C)cc(C)c1)S(=O)(=O)c1nnc(NC(=O)c2cccs2)s1	i	89µM	i	i	i	i
COc1ccc(NC(=O)c2cc(-c3ccccc3Cl)on2)cc1OC	?	i	i	nt	79µM	?
Cc1cc(O)c(C(C)C)cc1N=Cc1ccccc1O	?	i	i	i	20µM	i
C#CCNC(=O)C1=C[C@@H](c2ccccc2)C[C@@H](OCc2ccc(CO)cc2)O1	i	i	i	i	i	i
Nc1ccc(/C=C/c2ccc(N)cc2S(=O)(=O)O)c(S(=O)(=O)O)c1	nt	nt	nt	nt	nt	3.2µM
SMILES	FEN1 inh	Pol eta inh	Pol beta inh	TDP1 block	POLI inh	POLK inh
CC(C)c1ccc(NC(=O)c2cc3c(s2)-c2ccccc2SC3)cc1	i	nt	i	i	i	i
N[C@@H](C(=O)O)c1ccc(O)c(C(=O)O)c1	50µM	nt	nt	?	?	i
CCN1/C(=C/C=C/c2oc3ccc4ccccc4c3[n+]2CC)Oc2ccc3ccccc3c21	?	32µM	6.3µM	nt	79µM	45µM
CC(C)=CCC/C(C)=C/COc1c2occc2cc2ccc(=O)oc12	i	?	nt	20µM!	i	i
Cn1cncc1C#Cc1ccc2cc(C3(O)CCCCC3)oc(=O)c2c1	i	i	nt	56.2µM	i	i
C=Cc1ccc(Cn2c(C(=O)O)c(CNCc3ccccc3)c3ccc(C)cc32)cc1	i	i	i	i	i	i
CC(=O)NC(Cc1ccc(O)cc1)C(=O)NCC(N)C(=O)c1ccccc1 (stereo unspecified)	i	nt	nt	nt	i	i
CCCc1cc(N2CCN(c3ccccc3F)CC2)n2cnnc2n1	i	i	i	i	i	i
Cc1ccc2c(=O)cc(C(=O)Nc3ccc(S(=O)(=O)N4CCCCC4)cc3)oc2c1	i	i	i	i	i	i
O=C(Nc1cccc(F)c1)c1ccc2c(c1)OCO2	i	i	i	i	i	i
O=C(OCc1cc(=O)n2nc(-c3cccs3)sc2n1)c1ccccc1Cl	i	?	35µM	i	?	?
O=C(O)c1cccc(-c2noc(-c3ccccc3F)n2)c1	nt	nt	nt	i	nt	nt
COC(=O)c1sc(-c2ccccc2)cc1NC(=O)Nc1ccc(F)cc1	89µM	i	i	i	?	?
CCOc1ccccc1NC(=O)CSc1nc2ccccc2nc1Cc1ccc(C)cc1	i	i	i	i	i	i
COc1cc2cc(Oc3ccc4ccc(=O)oc4c3)c(=O)oc2cc1O[C@@H]1O[C@H](CO)[C@@H](O)[C@H](O)[C@H]1O	i	8.9µM	nt	25µM	50µM	45µM
COc1ccc(C(=O)Nc2c(N)nc(SCC(=O)Nc3ccc(NC(C)=O)cc3)[nH]c2=O)cc1OC	i	?	?	i	79µM	?
C=CCn1c(O)c(CN2CCCCC2)c(C)c(C#N)c1=O	i	i	i	i	28µM	i
CCc1ccc(/C=C(/C#N)c2nc(-c3ccc(C)cc3)cs2)cc1	i	i	i	i	i	i
Cc1ccc(-n2c(=O)c3c4c(sc3n(CC(=O)C(C)(C)C)c2=O)CCCCC4)cc1C	i	i	i	i	i	i
O=C(O)CCC(=O)N1CCc2cc(S(=O)(=O)N3CCN(c4ccc(F)cc4)CC3)ccc21	i	i	22µM	i	?	i
COc1ccc(C(=O)Nc2cccc(NC(C)=O)c2)cc1OC	i	?	8.9µM	i	?	?
CN(Cc1cnc2nc(N)nc(N)c2n1)c1ccc(C(=O)N[C@H](CCC(=O)O)C(=O)O)cc1	nt	nt	nt	i[21 µM]	nt	i[12 µM]
CC(=O)Nc1ccc(NC(=O)CSc2ccc(-c3ccco3)nn2)cc1	i	i	40µM	i	?	i
O=c1oc(-c2ccc(C(F)(F)F)cc2)nn1Cc1cc(Cl)ccc1O	nt	nt	nt	i	nt	i
Cc1ccccc1C(=O)O/N=C(\N)c1ccc([N+](=O)[O-])cc1	i	i	i	nt	i	i
O=[N+]([O-])c1c(NCCCO)cc(SCc2ccco2)c2nonc12	?	i	50µM	i	i	i
CSCc1nc2sc(C(=O)Nc3nc(C)cs3)c(C)c2c(=O)[nH]1	i	32µM	i	i	?	i
O=C(c1ccco1)N1CCC2(CC1)CCN(c1cccc(-c3ccccc3)c1)CC2	nt	nt	nt	nt	nt	i
CNc1ccc(Br)cc(C(=O)/C=C/c2cccc(OC)c2)c1=O	?	16µM	i	i	?	?
